In PubChem BioAssay:

Assay: small-molecule microarray binders of probe aLefty2, primary screen, biochemical, biotinylated probe, 635/667 nm fluorescence (AID 1094);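 also: score merges spot fluorescence near 667 nm with spot signal-to-noise ratio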
Conditions: higher = more signal
In the case of O=C1C2C=CC(C(O)c3ccc([N+](=O)[O-])cc3)N(Nc3ccccc3)C2C(=O)N1c1ccccc1 (centres undefined), the composite z-score is reported as -0.0469. For CC(=O)NCCCC[C@@H]1NC(=O)[C@H]2C[C@@H](C(=O)NCCCCCC[N+](C)(C)C)[C@@H](c3ccc(O)cc3)N2C1=O, the composite z-score was -0.0206. Work on CCCC[C@H]1OB(O)C[C@H]2C1=C(COC)C[C@H]1C(=O)C=CC(=O)[C@H]12 yielded a composite z-score of -0.0798. C[C@@H](OCc1ccccc1)C1NC(=O)[C@@]23C(=O)N[C@@H](Cc4ccccc4)C2[C@H](C)[C@@]2(C)O[C@H]2C3/C=C/C/C=C\CNC(=O)[C@H](Cc2ccccc2)NC1=O (some centres undefined) showed a composite z-score of -0.23. Work on C=CCC(OC(C)=O)[C@@H]1[C@@H](N(Cc2ccc(-c3cccc(C(F)(F)F)c3)o2)C(=O)c2cccc3ccccc23)c2cc(OCCCO)ccc2N1C(=O)c1ccc2ccccc2c1 (some centres undefined) yielded a composite z-score of -0.0728. With COCCn1c(C(=O)N2CCCC2)cc2c1C[C@H]1CN(C(=O)c3ccccc3)[C@@](Cc3ccccc3)(C(=O)OC)[C@@H]21 the composite z-score was 0.907. C=CC[C@@]12N=C(c3ccc(OCCCO)cc3)O[C@@H]1c1ccccc1N(Cc1ccccc1)C2=O showed a composite z-score of 0.145. C[C@]1(C(=O)NCC(F)(F)F)c2ccccc2C(=O)N(Cc2ccc(OC(F)(F)F)cc2)[C@H]1c1ccc(CO)cc1 gave a composite z-score of -0.133. With O=C1N(CCS(=O)(=O)c2ccccc2)c2ccccc2[C@@H]2OC(c3ccc(OCCCO)cc3)=N[C@]12CCS(=O)(=O)c1ccccc1 the composite z-score was 0.471. In the case of CN(C)CCCC[C@@H]1NC(=O)[C@@H]2C[C@H](C(=O)NCCCCCCNC(=O)CS)[C@H](c3cccc(OCCO)c3)N2C1=O, the composite z-score is reported as 0.0575. With [N-]=[N+]=Nc1ccccc1[C@@H]1OC(c2ccc(OCCCO)cc2)=N[C@]1(Cc1ccccc1)C(N)=O the composite z-score was 0.0529. For C=CC[C@]1(C(=O)N(C)C)COC(c2ccc(OCCCO)cc2)=N1, the composite z-score was 0.804. In the case of O=C1O[C@@H](c2ccccc2)[C@@H](c2ccccc2)N2[C@@H](c3ccc(O)cc3)[C@]3(C(=O)Nc4ccc(C#CC5=CCCCC5)cc43)[C@@H](C(=O)N3CCCCCCC3)[C@H]12, the composite z-score is reported as 1.22. CCCCC(=C=CC[C@@H](O)c1cccc(OCCO)c1)C[C@@H](O)COCc1ccccc1 gave a composite z-score of -0.274. Molecule [N-]=[N+]=NCc1ccccc1C[C@]1(C(=O)O)COC(c2ccc(OCCCO)cc2)=N1 has a composite z-score of -0.0252. COC(=O)[C@]1(CO)N=C(c2ccc(OCCCO)cc2)O[C@@H]1c1ccccc1CN=[N+]=[N-] showed a composite z-score of -0.0884. In the case of COc1ccc(NN2C(C(O)c3cc(C(F)(F)F)cc(C(F)(F)F)c3)C=CC3C(=O)N(C4CCCCC4)C(=O)C32)cc1 (centres undefined), the composite z-score is reported as 0.849. For CN(C)CCCC[C@@H]1NC(=O)[C@H]2C[C@@H](C(=O)NCc3ccc(F)cc3)[C@@H](c3ccc(O)cc3)N2C1=O, the composite z-score was 0.0672. CCCC=C(CCC)[C@@H](NC(=O)c1ccccc1)c1ccc(C(=O)OC)cc1 gave a composite z-score of 0.688. Molecule C=CCC(OC(C)=O)[C@@H]1[C@@H](N(Cc2cccc3ccccc23)C(=O)c2cccc3ccccc23)c2cc(OCCCO)ccc2N1C(=O)Cc1ccc2ccccc2c1 (some centres undefined) has a composite z-score of -0.193. Work on C=C(COC)/C(=C/C[C@@H](OC(C)=O)c1ccccc1OCCO)c1cc(C(=O)OC)ccc1OC yielded a composite z-score of -0.0873. With CO[C@H]1O[C@H](CO)[C@@H](OC(=O)Nc2ccc(C(F)(F)F)cc2)[C@H](OC(=O)Nc2ccccc2-c2ccccc2)[C@@H]1OC(=O)Nc1ccccc1-c1ccccc1 the composite z-score was 0.33. Molecule CCOC(=O)C[C@H]1[C@H](OC(=O)c2ccc(-c3ccccc3)cc2)[C@@H](NC(=O)CC(C)C)c2cc(OCCCO)ccc2N1C(=O)Cc1ccc(OC)cc1 has a composite z-score of 0.19. In the case of CCOC(=O)C[C@H]1[C@H](OC(=O)c2cc3ccccc3oc2=O)[C@@H](NC(=O)C2CCCCC2)c2cc(OCCCO)ccc2N1C(=O)Cc1ccc(OC)cc1, the composite z-score is reported as 0.0424. In the case of N#Cc1ccc(C(O)C2C=CC3C(=O)NC(=O)C3N2Nc2ccccn2)cc1 (centres undefined), the composite z-score is reported as -0.147. Work on O=C1C2C=CC(C(O)c3cccs3)N(Nc3ccccc3)C2C(=O)N1c1ccccc1 (centres undefined) yielded a composite z-score of -0.0329. With COC(=O)[C@@]1(Cc2ccc(OC)cc2)[C@H]2c3cc(C(=O)N4CCCC4)n(CCc4ccc(OC)c(Br)c4)c3C[C@H]2CN1C(=O)c1ccccc1 the composite z-score was 0.153. CO[C@H]1O[C@H](CO)[C@@H](OC(=O)Nc2ccc(C(F)(F)F)cc2)[C@H](OC(=O)Nc2ccccc2-c2ccccc2)[C@H]1OC(=O)Nc1ccccc1-c1ccccc1 gave a composite z-score of 0.0079. In the case of CCOC(=O)C1=C(C(=O)OCC)N(S(=O)(=O)CC[Si](C)(C)C)[C@H](c2ccccc2)CC1, the composite z-score is reported as 0.138.
